# Measurements reported in PubChem BioAssay (Tox21).
# Values without a mark were called inactive. Results filed as inconclusive are left out. Entries that show only a call come without a potency. The source made the active and inactive calls. Calls follow the shape of the full dose curve.
# Assays:
# [1] = target: Acetylcholinesterase (Homo sapiens) (UniProt P22303); assay: Acetylcholinesterase (AChE) small molecule antagonists: colormetric cell-based qHTS assay (AID 1347395); conditions: SH-SY5Y cells AChE activity, colorimetric (Ellman); series mostly up to 115 µM; also: nearly all actives have a fitted effect of over 30% in size; also: potency is read from the fitted curve at half-maximal effect
# In short: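 Cells (SH-SY5Y, 2,000 per well) are seeded and left overnight at 37 C. Compound is added for 30 min, then DTNB and acetylthiocholine for a further 90 min at 37 C before absorbance-based thiocholine detection.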
# [2] = target: Acetylcholinesterase (Homo sapiens) (UniProt P22303); assay: Acetylcholinesterase (AChE) small molecule antagonists: enzyme-based qHTS assay (AID 1347397); conditions: Potency: AChE enzyme activity inhibition; outcome: AChE enzyme activity inhibition; series mostly up to 115 µM; also: nearly all actives have a fitted effect of over 55% in size; also: potency is read from the fitted curve at half-maximal effect
# In short: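 Absorbance-based detection of thiocholine with DTNB served as the read-out. Recombinant human AChE was exposed to compound for 30 min at RT before a 10 min RT incubation with acetylthiocholine.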
# [3] = target: Acetylcholinesterase (Homo sapiens) (UniProt P22303); assay: Acetylcholinesterase (AChE) small molecule antagonists: fluorescence cell-based qHTS assay (AID 1347398); conditions: SH-SY5Y cells; Potency: AChE activity; outcome: AChE activity; series mostly up to 115 µM; also: nearly all actives have a fitted effect of over 50% in size; also: potency is read from the fitted curve at half-maximal effect
# In short: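 Fluorimetric cell-based assay: intact SH-SY5Y cells, 30 min compound preincubation at 37 C, acetylthiocholine substrate with thiol probe Thiolite Green, 40 min RT development, fluorescence 490/520 nm.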
# [4] = target: Acetylcholinesterase (Homo sapiens) (UniProt P22303); assay: Acetylcholinesterase (AChE) small molecule antagonists: enzyme-based qHTS assay with human liver microsomes (AID 1347399); conditions: Potency: qHTS inhibition; outcome: qHTS inhibition; series mostly up to 115 µM; also: nearly all actives have a fitted effect of over 60% in size
# In short: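 Recombinant human AChE (50 mU/mL in the enzyme mix) and human liver microsomes (0.25 mg/mL final) were preincubated with compound and NADPH (0.25 mg/mL final) for 30 min at 37 C. Acetylthiocholine/DTNB was then added; thiocholine was read colorimetrically after 10 min at room temperature.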
# Acetylcholinesterase (Homo sapiens), sequence (P22303 whole entry, looked up): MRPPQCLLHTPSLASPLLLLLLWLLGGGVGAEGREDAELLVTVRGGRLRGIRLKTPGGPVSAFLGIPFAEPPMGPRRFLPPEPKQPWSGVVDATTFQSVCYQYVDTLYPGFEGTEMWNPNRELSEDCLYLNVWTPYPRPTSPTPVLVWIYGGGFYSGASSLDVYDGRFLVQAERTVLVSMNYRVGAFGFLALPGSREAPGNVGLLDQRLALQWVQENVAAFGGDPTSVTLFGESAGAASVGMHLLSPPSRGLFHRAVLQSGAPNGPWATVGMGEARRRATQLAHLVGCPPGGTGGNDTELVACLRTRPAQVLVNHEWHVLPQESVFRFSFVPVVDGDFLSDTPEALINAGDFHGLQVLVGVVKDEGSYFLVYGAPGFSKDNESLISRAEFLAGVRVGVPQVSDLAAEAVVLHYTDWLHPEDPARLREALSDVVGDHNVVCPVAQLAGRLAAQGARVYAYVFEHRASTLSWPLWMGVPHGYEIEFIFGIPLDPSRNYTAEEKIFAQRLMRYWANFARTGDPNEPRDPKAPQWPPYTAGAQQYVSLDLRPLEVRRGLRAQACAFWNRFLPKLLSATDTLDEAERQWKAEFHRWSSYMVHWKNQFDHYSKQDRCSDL
SMILES,Potency [1],Potency [2],Potency [3],Potency [4],"activity, negative = inhibition [1]","activity change, negative = inhibition [2]","activity change, negative = inhibition [3]","activity change, negative = inhibition [4]"
O=C(/C=C/c1ccccc1)OC/C=C/c1ccccc1,inactive,inactive,inactive,inactive,–,–,–,–
O=C(Nc1ccc(Oc2ccc(Cl)cc2)c(Cl)c1)c1cc(I)cc(I)c1O,inactive,inactive,inactive,inactive,–,–,–,–
CC[C@@H](N)CO,inactive,inactive,inactive,inactive,–,–,–,–
CC1c2ccccc2CN1NC(=O)c1ccc(Cl)c(S(N)(=O)=O)c1 (centres undefined),inactive,inactive,inactive,inactive,–,–,–,–
OCCN1CN(CCO)CN(CCO)C1,inactive,inactive,inactive,inactive,–,–,–,–
O=C1CCCCCO1,inactive,inactive,inactive,inactive,–,–,–,–
CCCCCCCC/C=C\CCCCCCCCCCCC(=O)O,inactive,inactive,inactive,inactive,–,–,–,–
CC(C)CC(O)Cc1ccccc1 (centres undefined),inactive,inactive,inactive,inactive,–,–,–,–
CC1(C)O[C@@H]2C[C@H]3[C@@H]4CCC5=CC(=O)CC[C@]5(C)[C@@]4(F)[C@@H](O)C[C@]3(C)[C@]2(C(=O)CCl)O1,inactive,inactive,inactive,inactive,–,–,–,–
CC/C=C/CCCCCCCCCCOC(C)=O,inactive,inactive,inactive,inactive,–,–,–,–
CCC(=O)OC/C=C(\C)CCC=C(C)C,inactive,inactive,inactive,inactive,–,–,–,–
CC(S)C(C)S (centres undefined),inactive,inactive,inactive,inactive,–,–,–,–
ON=C1CCCC1,inactive,inactive,inactive,inactive,–,–,–,–
O=c1[nH]sc2ccccc12,inactive,inactive,inactive,inactive,–,–,–,–
CCC(C)C(=O)OC (centres undefined),inactive,inactive,inactive,inactive,–,–,–,–
CC(C)(C)C1(CCc2ccc(Cl)cc2)CO1 (centres undefined),inactive,inactive,inactive,inactive,–,–,–,–
c1csc(SSc2cccs2)c1,inactive,inactive,inactive,inactive,–,–,–,–
COc1ccc2nc(NC(=O)Nc3ccccc3)sc2c1,inactive,inactive,inactive,inactive,–,–,–,–
CCC(C)COC(=O)CC(C)C (centres undefined),inactive,inactive,inactive,inactive,–,–,–,–
COC(=O)Nc1nc2ccc(C(=O)c3ccccc3)cc2[nH]1,inactive,inactive,inactive,inactive,–,–,–,–
OCCC(F)(F)C(F)(F)C(F)(F)C(F)(F)C(F)(F)C(F)(F)C(F)(F)C(F)(F)F,inactive,inactive,inactive,inactive,–,–,–,–
CCCCCOC(=O)CCCCC,inactive,inactive,inactive,inactive,–,–,–,–

SMILES,Potency [1],Potency [2],Potency [3],Potency [4],"activity, negative = inhibition [1]","activity change, negative = inhibition [2]","activity change, negative = inhibition [3]","activity change, negative = inhibition [4]"
CC1C2CC(CC2C2CCCC(O)C2)C1(C)C (centres undefined),inactive,inactive,inactive,inactive,–,–,–,–
CCOCCOC(=O)/C=C/c1ccc(OC)cc1,inactive,inactive,inactive,inactive,–,–,–,–
CCCC(C)C(O)CC (centres undefined),inactive,inactive,inactive,inactive,–,–,–,–
CCCCCCCCCCCCN(CCCCCCCCCCCC)CCCCCCCCCCCC,inactive,inactive,inactive,inactive,–,–,–,–
NS(=O)(=O)c1cc(C2(O)NC(=O)c3ccccc32)ccc1Cl (centres undefined),inactive,inactive,inactive,inactive,–,–,–,–
CC(C)(C)NCC(O)COc1ccc(NC(=O)NC2CCCCC2)cc1 (centres undefined),inactive,inactive,inactive,inactive,–,–,–,–
Oc1c(Br)cc(Br)c2cccnc12,inactive,inactive,inactive,inactive,–,–,–,–
Brc1cc(Br)c(Oc2cc(Br)c(Br)cc2Br)cc1Br,inactive,inactive,inactive,inactive,–,–,–,–
COc1cccc(Br)c1,inactive,inactive,inactive,inactive,–,–,–,–
Cc1cscn1,inactive,inactive,inactive,inactive,–,–,–,–
CC(C)OC(=O)C(C)N(C(=O)c1ccccc1)c1ccc(F)c(Cl)c1 (centres undefined),inactive,inactive,inactive,inactive,–,–,–,–
C=C(C)C(=O)OCCOCCOC(=O)C(=C)C,inactive,inactive,inactive,inactive,–,–,–,–
COc1cccc(OC)c1,inactive,inactive,inactive,inactive,–,–,–,–
CC=O,41.8 µM (active),74.3 µM (active),26.4 µM (active),inactive,–,–,–,–
NC(=O)C1CO1 (centres undefined),inactive,inactive,inactive,inactive,–,–,–,–
COC(=O)[C@]1(C)CCC[C@@]2(C)[C@H]1CC=C1C=C(C(C)C)CC[C@@H]12,inactive,inactive,inactive,inactive,–,–,–,–
Cc1ccnc2ccccc12,inactive,inactive,inactive,inactive,–,–,–,–
O=C(CS)OCCOC(=O)CS,inactive,inactive,inactive,inactive,–,–,–,–
Cc1cccc(Br)c1,inactive,inactive,inactive,inactive,–,–,–,–
CCCCOc1ccc(C(=O)CCN2CCCCC2)cc1,12.3 µM (active),27.5 µM (active),12.3 µM (active),inactive,–,–,–,–
CC(C)(C)OC(=O)c1ccccc1C(=O)O,inactive,inactive,inactive,inactive,–,–,–,–
CC(C)OC(=O)c1ccccc1C(=O)OC(C)C,inactive,inactive,inactive,inactive,–,–,–,–

SMILES,Potency [1],Potency [2],Potency [3],Potency [4],"activity, negative = inhibition [1]","activity change, negative = inhibition [2]","activity change, negative = inhibition [3]","activity change, negative = inhibition [4]"
COc1cccc(OC)c1C(=O)O,inactive,inactive,inactive,inactive,–,–,–,–
CCC(O)CO (centres undefined),inactive,inactive,inactive,inactive,–,–,–,–
CCOC(=O)CS,inactive,inactive,inactive,inactive,–,–,–,–
COC(=O)[C@@H]1[C@H]2C[C@H]3c4[nH]c5ccccc5c4CCN3C[C@@H]2CC[C@@H]1O,inactive,inactive,inactive,inactive,–,–,–,–
CCOc1ccc(N)c([N+](=O)[O-])c1,inactive,inactive,inactive,inactive,–,–,–,–
CC1CN(c2cc3c(cc2F)c(=O)c(C(=O)O)cn3-c2ccc(F)cc2F)CCN1 (centres undefined),–,–,–,–,1.81% [at 10.5 µM],0.0761% [at 10.5 µM],3.28% [at 10.5 µM],5% [at 10.5 µM]
O=C(NS(=O)(=O)/C=C/c1cccs1)c1ccc(F)cc1Br,inactive,inactive,inactive,inactive,–,–,–,–
O=[N+]([O-])c1cncn1CCN1CCOCC1,inactive,inactive,inactive,inactive,–,–,–,–
CC1=CC(=O)CC(C)(C)C1=O,inactive,inactive,inactive,inactive,–,–,–,–
CN(C)c1ccc(N=Nc2ccccc2C(=O)O)cc1,inactive,inactive,inactive,inactive,–,–,–,–
CCOC(=O)c1ccc(N(C)C)cc1,inactive,inactive,inactive,inactive,–,–,–,–
O=C(N[C@H](CO)[C@H](O)c1ccc([N+](=O)[O-])cc1)C(Cl)Cl,inactive,inactive,inactive,inactive,–,–,–,–
CCCCCC(C)OC(=O)COc1ccc(Cl)c2cccnc12 (centres undefined),inactive,inactive,inactive,inactive,–,–,–,–
Cc1cnc(NS(=O)(=O)c2ccc(N)cc2)nc1,inactive,inactive,inactive,inactive,–,–,–,–
Cc1ccccc1N=C(N)N=C(N)N,inactive,inactive,inactive,inactive,–,–,–,–
CC(=O)N(CC(=O)N(C)C)c1ccccc1,inactive,inactive,inactive,inactive,–,–,–,–
CC(C)c1ccc2oc3nc(N)c(C(=O)O)cc3c(=O)c2c1,inactive,inactive,inactive,inactive,–,–,–,–
O=Cc1cccc(Br)c1,inactive,inactive,inactive,inactive,–,–,–,–
NCCCNCCSP(=O)(O)O,–,–,–,–,2.88% [at 10.5 µM],-0.97% [at 10.5 µM],1.49% [at 10.5 µM],5.32% [at 10.5 µM]
CN(CCCN1c2ccccc2CCc2ccccc21)CC(=O)c1ccc(Cl)cc1,inactive,inactive,inactive,inactive,–,–,–,–
C=C(C)[C@H]1CC=C(C)CC1,inactive,inactive,inactive,inactive,–,–,–,–
Cc1ccc(/C=N/n2c(-c3ccccc3)csc2=S)cc1,inactive,inactive,inactive,inactive,–,–,–,–

SMILES,Potency [1],Potency [2],Potency [3],Potency [4],"activity, negative = inhibition [1]","activity change, negative = inhibition [2]","activity change, negative = inhibition [3]","activity change, negative = inhibition [4]"
CC(=O)c1ccc2c(c1)[C@H](NC(=O)c1ccc(F)cc1)[C@@H](O)C(C)(C)O2,inactive,inactive,inactive,inactive,–,–,–,–
c1cc2c3c(c1)ccc1cccc(c13)C2,inactive,inactive,inactive,inactive,–,–,–,–
CC1COc2ccccc2N1 (centres undefined),inactive,inactive,inactive,inactive,–,–,–,–
COC(=O)[C@H]1[C@H]2C[C@@H]3c4[nH]c5cc(OC)ccc5c4CCN3C[C@H]2C[C@@H](OC(=O)COc2ccc(OC)cc2)[C@@H]1OC,inactive,inactive,inactive,inactive,–,–,–,–
CCCCCCC1CCC(=O)O1 (centres undefined),inactive,inactive,inactive,inactive,–,–,–,–
C=C(C)C(=O)OCCC(F)(F)C(F)(F)C(F)(F)C(F)(F)C(F)(F)C(F)(F)F,inactive,inactive,inactive,inactive,–,–,–,–
CCCCOC(=O)C(C)CC (centres undefined),inactive,inactive,inactive,inactive,–,–,–,–
CC(C)(C)c1cc(CCC(=O)NN)cc(C(C)(C)C)c1O,inactive,inactive,inactive,inactive,–,–,–,–
C=CCn1c(=O)n(CC=C)c(=O)n(CC=C)c1=O,inactive,inactive,inactive,inactive,–,–,–,–
CCCCc1ccc2cccc(S(=O)(=O)O)c2c1,inactive,inactive,inactive,inactive,–,–,–,–
O=P(O)(O)C(O)(Cc1cccnc1)P(=O)(O)O,inactive,inactive,inactive,inactive,–,–,–,–
c1ccc(-c2nc3ccccc3[nH]2)cc1,inactive,inactive,inactive,inactive,–,–,–,–
O=C(O)c1ccccc1C(=O)Nc1ccc(S(=O)(=O)Nc2nccs2)cc1,inactive,inactive,inactive,inactive,–,–,–,–
C1C[C@@H]2[C@H]3CC[C@H](C3)[C@@H]2C1,inactive,inactive,inactive,inactive,–,–,–,–
Cc1ccccc1N1C(=O)c2cc(S(N)(=O)=O)c(Cl)cc2NC1C (centres undefined),inactive,inactive,inactive,inactive,–,–,–,–
Nc1nc(-c2ccccc2)cs1,inactive,inactive,inactive,inactive,–,–,–,–
Cc1ccc(C=O)s1,inactive,inactive,inactive,inactive,–,–,–,–
C[C@@H](O)[C@H]1C(=O)N2C(C(=O)O)=C([C@H]3CCCO3)S[C@H]12,inactive,inactive,inactive,inactive,–,–,–,–
[Cl][Eu]([Cl])[Cl],inactive,inactive,inactive,inactive,–,–,–,–
CCCCCCCCCCCCCCCCCO,–,–,–,–,0.97% [at 23.6 µM],-1.09% [at 23.6 µM],0.561% [at 23.8 µM],3.32% [at 23.6 µM]
